# Compound activity deposited in PubChem by several laboratories.
# Only some compounds are listed: those with a hit (about 2% of all), similar ones and a draw of the others.
# Gli-Sufu block = Gli-Sufu pathway antagonists, primary screen, luciferase luminescence, Sufu-KO-LIGHT cells, uHTS; Sufu-KO-LIGHT fibroblasts, Gli luciferase reporter luminescence; inhibition, % at 5 µM; 0.74% of 340,000 active;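 active = inhibition above about 55%, limit read from the data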;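 also: 0% = DMSO-treated cells and 100% = wells with medium but no cells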
# COUP-TFII inh = NR2F2 transcriptional activity inhibitors, primary screen, cell-based, luciferase reporter, HEK293T, luminescence; HEK293T NGFI-A luciferase reporter; inhibition, % at 8.6 µM; 0.7% of 370,000 active; AID 686940, 2013;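 active = inhibition above a per-plate cutoff, mean inhibition of test wells between control levels plus 3 SD, cut at about 38% in these data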;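 also: cells cotransfected with COUP-TFII expression vector driving the NGFI-A reporter; 0% = median of COUP-TF2 test wells and 100% = reporter-only cells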
# Jurkat NFkB inh = inhibitors of induced NF-kB luciferase reporter, primary screen, TCR NF-kB activation inhibitor project, cell-based, luminescence, uHTS; Jurkat, PMA/ionomycin-induced NF-kB luciferase reporter; inhibition, % at 4 µM; 0.53% of 330,000 active; AID 435003, 2010; in the data active = inhibition above about 50%
# GalR3 antagonist = GalR3 antagonists in HEK293 cells, primary screen, cell-based, fluorescence readout. 0.44% of 360,000 active. Galanin receptor type 3 (Homo sapiens), O60755. HEK293 GalR3-CNG cAMP membrane potential fluorescence; galR3 body fused to GalR1 C-terminus. inhibition, % at 3 µM;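 active = inhibition above the screen-wide average plus 3 SD, cut at about 13% in these data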;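 also: forskolin and galanin both at EC90 stimulate the cells; cAMP rise reported by CNG channel membrane potential dye signal; 0% = forskolin plus galanin with DMSO and 100% = forskolin alone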
# Target sequence (O60755 1-299 limits assumed): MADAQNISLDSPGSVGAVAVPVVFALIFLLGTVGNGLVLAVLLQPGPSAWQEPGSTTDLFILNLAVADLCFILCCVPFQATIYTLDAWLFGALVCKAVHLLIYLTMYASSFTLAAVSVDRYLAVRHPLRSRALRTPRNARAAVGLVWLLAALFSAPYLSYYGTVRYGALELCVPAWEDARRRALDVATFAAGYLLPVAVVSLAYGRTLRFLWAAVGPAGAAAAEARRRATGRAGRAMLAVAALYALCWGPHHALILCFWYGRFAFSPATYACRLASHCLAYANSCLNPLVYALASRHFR
# 697 NFkB inh = inhibitors of PMA/ionomycin-induced NF-kB reporter, 697 cells, primary screen, B-cell NF-kB inhibitor project, cell-based, luminescence, uHTS | AID 435022, 2010 | 0.33% of 330,000 active | 697 B-cell NF-kB luciferase reporter, 16 h | inhibition, % at 4 µM; in the data active = inhibition above about 35%
# Jurkat NFkB conf = PMA/ionomycin-induced NF-kB reporter inhibitors, Jurkat retest, confirmation, T-cell NF-kB inhibitor project, cell-based, luminescence, single concentration | shares compounds with Jurkat NFkB inh | Jurkat NF-kB luciferase, 16 h | inhibition, % at 4 µM | 27% of 2,700 active | AID 435020, 2010;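 active = inhibition reaching about 45% at 4 µM in either replicate, limit read from the data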;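 also: plate controls were PMA/ionomycin stimulated DMSO wells for no effect and unstimulated DMSO wells for full effect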
# The depositor's hits bear a star; . = no result given.
SMILES,Gli-Sufu block,COUP-TFII inh,Jurkat NFkB inh,GalR3 antagonist,697 NFkB inh,Jurkat NFkB conf
O=C(CSc1ccc(-c2ccco2)nn1)NCCc1ccccc1,-20,2,0,2,22,.
COc1ccc(OC)c(Nc2cc(C)nc3ccc(C)cc23)c1,0,22,62*,-5,-56,15
Cc1ccccc1/C=N/Nc1ccnc2cc(Cl)ccc12,2,12,.,-3,.,.
O=C(c1cccc(F)c1F)N(Cc1ccccn1)CC1CCCO1 (stereo not given),.,0,.,.,.,.
CN(C)CC(CCC(CN(C)C)C(O)(c1ccccc1)c1ccccc1)C(O)(c1ccccc1)c1ccccc1 (stereo not given),26,-1,65*,-5,11,15
CCCc1nc2oc3c(NCCCN(C)C)ncnc3c2c2c1CCCC2,9,-14,90*,0,-29,9
COc1ccc(C(=O)OCCN2CCN(C3CN(Cc4cn(Cc5ccccc5Cl)nn4)S(=O)(=O)C3)CC2)cc1OC (stereo not given),.,35,.,.,.,.
COC(=O)[C@H](C(C)C)N1CCc2nnn(CC3CCCCC3)c2-c2cc(F)ccc2S1(=O)=O,.,3,.,.,.,.
CCN(CC)c1nc2ccccc2[nH]c1=O,-7,-14,0,-7,15,.
COc1ccc2c(CCN3C(=O)c4ccccc4C3=O)c(-c3c(CCN4C(=O)c5ccccc5C4=O)c4ccccc4n3C(=O)OC(C)(C)C)[nH]c2c1,.,-13,.,.,.,.
Cc1ccc(C(=O)/C=C/c2cn(CN3CCN(C)CC3)c3ccccc23)cc1,-24,-55,8,-4,-90,.
COc1ccc(CS(=O)(=O)/C(Cl)=C(/Cl)C(=O)Nc2ccc(OC)nc2)cc1,18,.,81*,.,-156,85*
C[C@H]1[C@H](NCc2cccnc2)CC[C@@]23CCCN2C(=O)CCC[C@@H]13,.,-3,.,.,.,.
Clc1ncccc1-c1nnn(-c2ccccc2)n1,-52,-53,-138,-4,-148,.
COc1ccc(/C=N\NC(=O)c2ccccc2F)cc1COc1ccc(F)cc1F,12,-41,61*,-12,-6,44
COc1ccc(C(=O)N(C)Cc2cnn(Cc3ccccc3)c2)cc1S(=O)(=O)N1CCOCC1,-14,-5,54*,0,-48,44
Cc1cc(/C=C(\C#N)C(=O)Nc2ccccc2F)c(C)[nH]1,-134,-68,-191,-7,-128,-5
C[C@H]1CCCN1c1cccc2c1S(=O)(=O)N1CC[C@@H](C1)O2,.,-2,.,.,.,.
O=[N+]([O-])c1ccc(N2CCN(c3cccc(Cl)c3)CC2)nc1,11,-16,61*,-11,5,15
O=C(COc1cccc(Br)c1)Nc1ccc(Cl)c(S(=O)(=O)N2CCOCC2)c1,12,18,1,-5,-3,.
CCC[C@H]1[C@@H](OC(=O)NC2CCC2)CC[C@@]23CCCN2C(=O)CCC[C@@H]13,.,-12,.,.,.,.
CCCCCOc1ccc(Br)cc1/C(C)=N/NC1=NCCN1,38,-61,63*,-4,-23,32
Cc1cccc(C)c1OCCNC(=O)C(=O)NCc1ccco1,6,-17,67*,6,-122,38
CCCN1CCC(=O)N(CCSc2ccc(OC)cc2)CC1,3,-13,54*,-2,-2,18
COc1ccccc1Oc1ccc(-c2cnc3ccccc3n2)cc1[N+](=O)[O-],-12,6,59*,-7,-70,-3
O=C(O)c1ccc(Nc2ncnc3scc(-c4ccccc4)c23)cc1,-6,16,12,-6,28,.
COc1cc(C2c3cc4c(cc3C(O)C3COCC23)OCO4)cc(OC)c1OC (stereo not given),9,5,.,-6,.,.
COC(=O)c1ccccc1NC(=O)CSc1nc(-c2ccco2)cc(C(F)(F)F)n1,38,-8,56*,0,0,43
COc1ccc(-c2cc(C(=O)N3CCN(c4ccccc4)CC3)c3ccccc3n2)cc1,49,-9,60*,-4,-52,-11
O=C(Nc1ccccn1)c1cc2cc([N+](=O)[O-])ccc2s1,-49,-44,-156,9,-10,-95
